BCLXL inh = inhibitors of human Bcl-xL; inhibition, % at 10.9 µM; GST-Bcl-xL / FITC-Bim BH3 peptide fluorescence polarization; hit rate 0.7% among 320,000;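 active = inhibition above the mean of all tested compounds plus 3 SD, cutoff set per campaign, cut at about 30% in these data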;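 also: 0% = DMSO wells and 100% = unlabeled Bim-BH3 peptide competitor; inhibitors lower millipolarization by displacing the labeled peptide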
Target sequence (Q07817 whole entry, looked up): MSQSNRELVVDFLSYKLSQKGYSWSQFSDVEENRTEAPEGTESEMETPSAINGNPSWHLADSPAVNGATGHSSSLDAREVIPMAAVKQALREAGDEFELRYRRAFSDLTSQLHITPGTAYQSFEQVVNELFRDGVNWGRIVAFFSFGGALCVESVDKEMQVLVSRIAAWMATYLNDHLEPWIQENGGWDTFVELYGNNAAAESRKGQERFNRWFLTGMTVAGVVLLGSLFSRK
Mcl1-Bid inh = disrupts binding of human Mcl-1 to Bid peptide; hit rate 0.97% among 220,000; AID 1021; TR-FRET Mcl-1/Bid-Dy647 peptide binding, 1536-well; Q07820; inhibition, % at 21.7 µM;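 active = compounds that cut the binding signal by more than half at the single screening dose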;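 also: His-tagged Mcl-1 with europium anti-His antibody binding Bid BH3 peptide; 0% = Mcl-1 plus peptide wells and 100% = peptide-only wells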
GLD-1 TGE inh = GLD-1-TGE RNA interaction inhibition (C. elegans) | inhibition, % at 5.96 µM | Q17339 | hit rate 0.44% among 320,000 | purified GLD-1 + fluorescein TGE RNA, fluorescence polarization | AID 2280;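 active = percent inhibition above a per-plate cutoff, the plate mean of test compounds plus 3 SD, cut at about 30% in these data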;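 also: 0% = DMSO wells with GLD-1 and probe and 100% = wells lacking GLD-1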
Target sequence (Q17339 whole entry, looked up): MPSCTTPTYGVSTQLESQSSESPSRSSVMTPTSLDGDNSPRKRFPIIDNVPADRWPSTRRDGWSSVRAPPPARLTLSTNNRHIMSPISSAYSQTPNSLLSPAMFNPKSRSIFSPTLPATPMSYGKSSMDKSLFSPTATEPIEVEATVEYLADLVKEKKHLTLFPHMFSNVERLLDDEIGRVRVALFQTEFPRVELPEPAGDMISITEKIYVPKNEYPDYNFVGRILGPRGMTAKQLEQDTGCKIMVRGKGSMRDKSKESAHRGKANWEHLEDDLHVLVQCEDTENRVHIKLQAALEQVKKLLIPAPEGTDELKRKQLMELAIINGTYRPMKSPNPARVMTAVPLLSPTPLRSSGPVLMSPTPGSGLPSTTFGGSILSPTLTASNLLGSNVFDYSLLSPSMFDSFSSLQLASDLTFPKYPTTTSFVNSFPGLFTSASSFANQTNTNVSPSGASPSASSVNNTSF
Bim-Mcl-1 = inhibitors of Bim-Mcl-1 interaction, human. inhibition, % at 10 µM. hit rate 0.1% among 190,000. Bead-based flow cytometry, Bim peptide-Mcl-1 binding. Q07820; in the data active = inhibition above about 40%;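 also: 0% = no compound tracer wells and 100% = peptide blocker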
MCL1-BIM inh = MCL1-BIM-BH3 interaction inhibition (human) | inhibition, % at 10.9 µM | GST-MCL1 / FITC-Bim-BH3 fluorescence polarization | hit rate 0.68% among 320,000 | Q07820;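 active = inhibition above the mean inhibition of all tested compounds plus 3 SD, set per campaign, cut at about 40% in these data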;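 also: 0% = DMSO wells and 100% = unlabeled Bim-BH3 peptide control; higher means more loss of mP so more displacement of Bim peptide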
Mcl1-Noxa inh = disrupts binding of human Mcl-1 to Noxa peptide | Q07820 | TR-FRET Mcl-1/Noxa peptide binding, 2 h | inhibition, % at 21.7 µM | hit rate 1.5% among 220,000 | AID 1022;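 active = compounds that cut the protein-peptide binding signal by more than 50% relative to plate controls in a single-dose test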;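 also: His-tagged Mcl-1 with rhodamine Noxa BH3 peptide and terbium anti-His antibody; 0% = Mcl-1 plus Noxa peptide wells and 100% = peptide-only wells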
Starred values were filed as active, the others as inactive; . = not tested or not shown. A selection: hits, their analogues and other compounds. The true share with any hit is near 2.3%.

SMILES | BCLXL inh | Mcl1-Bid inh | GLD-1 TGE inh | Bim-Mcl-1 | MCL1-BIM inh | Mcl1-Noxa inh
O=C(CN1CCN(c2ccccn2)CC1)N1c2ccccc2CCc2ccccc21 | 2.4 | 55.0* | -2.3 | -3.0 | 8.0 | 22.5
COCC(C)NC(=O)c1cc2cccc([N+](=O)[O-])c2[nH]1 (centres undefined) | 3.9 | -12.4 | 0.9 | . | 3.6 | -8.4
COc1ccccc1CNC(=O)CSc1nnc2c(Cl)cc(C(F)(F)F)cn12 | 1.7 | 0.3 | 0.3 | 0.0 | 0.1 | 16.8
CCOc1ccc(N(C)S(=O)(=O)c2ccc3[nH]cc(C(=O)NCC4CCCO4)c(=O)c3c2)cc1 (centres undefined) | 5.0 | 10.6 | 1.5 | 4.0 | -6.3 | 45.3
Cc1nccn1CCCNC(=O)c1nc(Cn2cc([N+](=O)[O-])cn2)no1 | 5.8 | . | 2.0 | . | 11.7 | .
COc1ccc(NC(=O)c2ccc(Cl)nc2)cc1S(=O)(=O)N1CCOCC1 | 3.9 | . | 2.2 | . | 10.1 | .
CCOC(=O)C1=C(C)NC2=C(C(=O)CC(C)(C)C2)C1c1ccc2c(c1)CCCN2C (centres undefined) | 2.0 | -2.2 | 2.8 | -6.0 | -0.6 | 93.9*
CC1CCc2sc(C(=O)NCc3ccccn3)cc2C1 (centres undefined) | -1.0 | . | 6.8 | . | 8.9 | .
Cc1cc(NC(=O)CN2CCCCCCC2)no1 | -0.1 | 64.3* | 5.8 | -4.0 | -8.2 | 20.9
COc1cc2[nH]c(=S)nc(NCCc3ccc(S(N)(=O)=O)cc3)c2cc1OC | 16.7 | -55.0 | 4.2 | 38.0 | 11.1 | 59.2*
CSc1nc(SCCO)c2sc3nc(-c4ccco4)c4c(c3c2n1)CC(C)(C)OC4 | . | 84.7* | . | 6.0 | . | 99.2*
COc1ccc(-c2csc(Nc3ccc(C)cn3)n2)cc1OC | -3.4 | -70.1 | 1.5 | 1.0 | -4.2 | 17.9
CCN(CC)c1ccc(/C=C(\C#N)C(=O)c2ccc(Br)cc2)cc1 | 52.4* | -11.2 | 63.2* | . | 44.9* | -15.5
O=C1c2ccc([N+](=O)[O-])cc2NC(c2ccco2)N1/N=C/c1ccco1 (centres undefined) | -3.9 | -24.4 | -2.1 | . | -13.1 | 84.3*
OCCC1CN(CC2CC2)CCN1Cc1ccc(F)c(F)c1 (centres undefined) | 1.1 | . | 0.2 | . | 5.7 | .
CCN(CC)S(=O)(=O)c1ccc2c(c1)c(=O)c(C(=O)NCCc1ccccc1)cn2C | 0.6 | . | -3.4 | . | 2.1 | .
COc1cccc(NC(=O)C2CCN(c3cnccn3)CC2)c1 | 3.8 | . | 2.1 | . | -1.4 | .
Nc1cc(N)c(OCC(F)(F)F)cc1OCC(F)(F)F | 39.3* | -44.7 | 30.3 | 0.0 | 29.5 | 12.7
CC(=O)Nc1sc2c(c1C(N)=O)CCCC2 | -2.2 | -11.7 | -2.0 | -3.0 | -7.8 | 5.1
Cc1nn(CC(=O)NCc2ccc(OC(C)C)cc2)c(=O)c2cc(-c3ccccc3)nn12 | -0.4 | . | 5.3 | . | 1.7 | .
O=C(NC1CCN(C(=O)c2cccs2)CC1)c1ccccc1 | 5.6 | -4.8 | 3.5 | . | -6.3 | -5.8
CCOC(=O)C(Cc1ccccc1)C(=O)Nc1ccc(N(CC)CC)cc1 (centres undefined) | 4.1 | -28.8 | -0.8 | -3.0 | 1.2 | 59.8*
CC1CCC(C(C)C)C2=C1C(C#N)(C#N)C(C#N)(C#N)C(c1ccccc1)N2 (centres undefined) | 15.7 | -35.9 | 21.5 | 0.0 | 10.4 | 56.3*
S=c1[nH]nc(-c2ccncc2)n1/N=C/c1cn(-c2ccccc2)nc1-c1ccc(Cl)cc1 | -10.3 | -59.2 | 1.4 | . | -3.2 | 62.0*
CCc1nnc(NC(=O)COC(=O)c2cc(OC)cc(OC)c2)s1 | . | . | -3.0 | . | . | .
SMILES | BCLXL inh | Mcl1-Bid inh | GLD-1 TGE inh | Bim-Mcl-1 | MCL1-BIM inh | Mcl1-Noxa inh
COCCn1c(=S)[nH]c2sc3c(c2c1=O)CCC(C)C3 (centres undefined) | 2.9 | . | 4.9 | . | 3.8 | .
CCCN(CCC)CCNc1c(N2CCN(C(=O)OCC)CC2)c(=O)c1=O | 2.3 | -29.6 | 0.1 | 0.0 | 7.8 | 64.5*
Cc1cc(C)c2nc(NNC(=O)c3cc(=O)c4ccccc4o3)sc2c1 | 2.3 | -44.2 | -0.9 | 2.0 | -1.1 | 64.8*
O=C(N/N=C1/CC2CCC1C2)c1cc2ccccc2cc1O (centres undefined) | 0.6 | . | -8.7 | . | -9.1 | .
COC(=O)CCCC1=CC2=CC(=O)C(C)(OC(=O)c3cccs3)C(=O)C2=CN1c1ccc(OC)cc1 (centres undefined) | 15.2 | -65.6 | 0.7 | . | 14.2 | -31.1
COc1ccc(CCNC(=O)c2ccc(Cl)cc2Cl)cc1OC | 4.1 | 82.5* | 5.0 | -2.0 | -3.4 | -1.4
N#CC1=C(N)N2C(=C(C#N)C1c1ccc(Br)cc1)Nc1ccccc12 (centres undefined) | -1.4 | 51.3* | -2.2 | -5.0 | -17.1 | 49.8
O=C1CC(Nc2ccc(N3CCOCC3)cc2)C(=O)N1c1cccc(C(F)(F)F)c1 (centres undefined) | 7.1 | 53.0* | 0.0 | -4.0 | 33.4 | 46.7
COc1ccc2ccccc2c1C1CC(=O)N2CN(Cc3ccco3)CSC2=C1C#N (centres undefined) | -17.9 | -17.4 | 4.7 | 4.0 | -12.3 | 36.2
Cc1c(C(=O)OCC2CCCO2)[nH]c2c1C(=O)CC(c1ccco1)C2 (centres undefined) | 13.0 | 9.4 | -5.8 | 0.0 | 33.5 | 70.3*
CC1=C/C(=C\C=C(C#N)C#N)N(C)c2ccccc21 | 35.4* | 9.9 | -182.2 | . | 20.6 | 41.2
CC(C)OCCCNC(=O)C(=O)NCCCOC(C)C | 40.0* | 7.6 | 19.3 | -4.0 | 1.3 | 11.1
Cc1ccc(C)n1-c1cccc(C(=O)O)c1 | 25.7 | 88.4* | 14.4 | 13.0 | 70.7* | 98.9*
CCCN1C(=O)/C(=C\c2nc3ccccc3c(=O)[nH]2)c2ccccc21 | . | 50.5* | . | 0.0 | . | 41.0
COc1cc(/C=N/Nc2nn3cnnc3c3ccccc23)ccc1O | 9.2 | -7.8 | 1.2 | 28.0 | 2.4 | 68.4*
CCN(CC)CCOC(=O)c1ccc(N/C=C(/C#N)c2nc(-c3ccc4c(c3)OCO4)cs2)cc1 | -28.5 | 63.5* | 1.2 | . | 10.1 | 69.0*
Cc1oc2c(CN3CCC(C)CC3)c(O)ccc2c(=O)c1-c1ccccc1 | 34.0* | . | 13.5 | . | 6.2 | .
O=C(Nc1cc2c(oc1=O)CCCC2=O)c1ccc(Cl)cc1 | 5.7 | -65.9 | 2.7 | -1.0 | 31.2 | 56.5*
Cc1c(NC(=O)COc2ccc(C(C)C)cc2)c(=O)n(-c2ccccc2)n1C | -0.1 | . | 7.6 | . | -1.3 | .
CCn1c(/C=C/c2ccccc2)nc2ccccc21 | 3.0 | 1.4 | -2.8 | 3.0 | 0.1 | 22.9
Nn1c(SCC(=O)Nc2ccc(OC(F)F)cc2)nnc(Cc2ccccc2)c1=O | 0.5 | . | 4.5 | . | 5.2 | .
CC(C)C[C@H]1COCCS(=O)(=O)N1Cc1ccc(Cl)c(Cl)c1 | 66.7* | . | 0.9 | . | -8.8 | .
CSc1ccc(C(=O)N2CCC(CCC(=O)NC3CC3)CC2)cc1 | 4.8 | . | -2.7 | . | -2.0 | .
Cn1c(=S)[nH]c2scc(-c3cccs3)c2c1=O | . | -47.1 | . | 0.0 | . | 64.1*
CN(CC(=O)Nc1ccc2c(c1)OCO2)S(=O)(=O)c1ccc(F)cc1 | 1.2 | . | 3.9 | . | 2.4 | .

Bioassay records (PubChem BioAssay)
